Reference: PubChem BioAssay AID1224897 (Sanford-Burnham Center for Chemical Genomics, 2016)
Some of the results follow. Active and inactive are the calls of the source. No rule for the calls is given here.

What follows are compounds tested against Hepatocyte nuclear factor 4-alpha (Homo sapiens) (UniProt P41235) (assay: change in HNF4A binding to DNA, retest, confirmation, biochemical, fluorescence polarization, FITC-DNA (AID 1224897)). Settings: 1 h, at 12.5 µM, stronger effect = higher value.
Hepatocyte nuclear factor 4-alpha (Homo sapiens), sequence (P41235 whole entry, looked up): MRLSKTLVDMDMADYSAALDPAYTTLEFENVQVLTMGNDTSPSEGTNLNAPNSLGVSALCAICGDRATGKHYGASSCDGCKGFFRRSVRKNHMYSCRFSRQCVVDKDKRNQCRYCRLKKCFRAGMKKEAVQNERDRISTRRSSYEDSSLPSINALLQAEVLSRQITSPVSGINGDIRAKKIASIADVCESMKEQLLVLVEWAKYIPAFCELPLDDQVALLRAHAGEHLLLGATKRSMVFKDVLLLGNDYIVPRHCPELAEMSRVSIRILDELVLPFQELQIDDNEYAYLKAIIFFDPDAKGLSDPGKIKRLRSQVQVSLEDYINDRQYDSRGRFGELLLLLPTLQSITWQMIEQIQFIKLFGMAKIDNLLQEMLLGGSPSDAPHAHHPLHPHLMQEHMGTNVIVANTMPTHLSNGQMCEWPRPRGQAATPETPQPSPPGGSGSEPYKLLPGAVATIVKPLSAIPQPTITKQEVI

Row | Compound | activity change
1 | Cn1cccc1/C=C1\SC(=S)N(NC(=O)c2ccc(Cl)cc2)C1=O | 72.5% (active)
2 | C/C(=N/Nc1nc(-c2ccccc2)c(CC(=O)O)s1)c1ccccc1 | 57.6% (active)
3 | COc1ccc(-c2nc3cc(C)ccn3c2NC2CCCCC2)cc1SC1CCCCC1 | 37.6% (active)
4 | Fc1cccc(Cc2c(-c3cccc(Cl)c3)nc3ccc(Br)cn23)c1 | 51% (active)
5 | Cn1c2ccccc2c2cc(/C=C(\NC(=O)c3ccccc3)C(=O)NCC(=O)O)ccc21 | 45.6% (active)
6 | Cc1cccc(COc2ccccc2/C=N/Nc2ccc([N+](=O)[O-])cc2)c1 | 56.9% (active)
7 | O=C1/C(=C/c2coc3ccc(O)cc3c2=O)SC(=S)N1c1ccccc1 | 57% (active)
8 | C#CCOCCOCCOCCNc1nc(N2CCN(C(=O)C([C@@H](C)O)n3cc([C@@H](N)CCCCN)nn3)CC2)nc(N2CCN(C(=O)[C@H](CCCCN)n3cc(CN)nn3)CC2)n1 (some centres undefined) | 108% (active)
9 | CCC(C)N1C(=O)S/C(=C/c2ccc(Sc3nc4ccccc4[nH]3)o2)C1=O (centres undefined) | 76.4% (active)
